For 13 molecules, Tm shift results are on record in PubChem BioAssay AID382 (SGCOxCompounds, 2006).

This test has as its target Dual specificity protein kinase CLK1 (Homo sapiens) (UniProt P49759). In words: ligand-induced CLK1 melting temperature shift – biophysical, recombinant human kinase, DSF (AID 382). The following applies: Recombinant CLK1, thermal shift (DSF), buffer 10 mM HEPES, stronger effect = higher value.
The mark [1] stands for this setting: at 10 µM, protein 1.7 µM, pH 7.5, NaCl 150 mM, with 50 µM L-Arg/L-Glu (1:1).
[2] abbreviates: at 10 µM, protein 2 µM, NaCl 150 mM, with 50 mM Arg/Glu.
[3] abbreviates: at 10 µM, protein 2 µM, pH 7.5, NaCl 150 mM.
Where [4] appears, read: measured here: replicate experiment 2, at 10 µM, run 2, protein 2 µM, NaCl 150 mM, with 50 mM Arg/Glu.
Where [5] appears, read: measured here: replicate experiment 2, at 10 µM, run 2, protein 2 µM.

The source made the active and inactive calls. No rule for the calls is given here.

Chain of Dual specificity protein kinase CLK1 (Homo sapiens) (P49759 whole entry, looked up): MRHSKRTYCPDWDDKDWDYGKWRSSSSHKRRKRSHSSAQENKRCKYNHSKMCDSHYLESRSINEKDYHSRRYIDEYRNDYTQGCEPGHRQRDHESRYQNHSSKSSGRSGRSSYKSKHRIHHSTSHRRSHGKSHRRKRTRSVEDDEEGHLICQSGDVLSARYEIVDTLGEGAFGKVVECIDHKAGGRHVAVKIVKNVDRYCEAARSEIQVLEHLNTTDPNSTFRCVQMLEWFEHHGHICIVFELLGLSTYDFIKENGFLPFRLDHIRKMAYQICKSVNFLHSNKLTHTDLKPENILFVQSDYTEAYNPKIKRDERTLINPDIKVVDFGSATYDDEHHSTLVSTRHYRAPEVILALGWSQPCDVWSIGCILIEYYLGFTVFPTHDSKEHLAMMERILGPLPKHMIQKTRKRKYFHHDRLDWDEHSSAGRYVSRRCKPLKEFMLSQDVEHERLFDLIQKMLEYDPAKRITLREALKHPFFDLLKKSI

For the molecule `Nc1nc(Nc2cccc(Cl)c2)sc1C(=O)c1ccc(F)cc1`, the Tm shift under setting [1] is 4 Celsius (active).

For the molecule `CCC(CO)Nc1ccc2ncc(-c3ccc(F)c(Cl)c3)n2n1` (stereo not drawn), under setting [2], the Tm shift is 5.64 Celsius (active).

For `FC(F)(F)Oc1cccc(-c2cnc3ccc(NC4CCOCC4)nn23)c1`, the Tm shift under setting [2] was 5.17 Celsius (active).

With `Clc1cccc(-c2cnc3ccc(NCCc4ccccn4)nn23)c1`, under setting [3], the Tm shift is 4.83 Celsius (active).

For `Clc1ccc(-c2cnn3ccc(NCc4cccnc4)nc23)cc1`, the Tm shift under setting [3] was 4.33 Celsius (active).

For `CN(C)S(O)(O)c1ccc2c(c1)/C(=C/c1cc3c([nH]1)CCCC3)C(=O)N2`, where the note is “at 10 µM, protein 2 µM, pH 7.5, NaCl 150 mM, with 50 mM Arg/Glu”, the Tm shift was 4.8 Celsius (active).

As for `Nc1nc(Nc2ccccc2)sc1C(=O)c1ccc(F)cc1`, the Tm shift under setting [1] is 3.2 Celsius (active).

`Nc1nc(Nc2ccc(F)cc2)sc1C(=O)c1ccccc1`: the Tm shift under setting [1] is 3.3 Celsius (active).

Take `c1ccc(-c2cnc3ccc(NCc4cccs4)nn23)cc1`: the Tm shift under setting [3] is 3.23 Celsius (active).

Take `Clc1cccc(-c2cnc3ccc(NC4CCOCC4)nn23)c1`: the Tm shift under setting [4] worked out at 5.83 Celsius.

As for `CC(=O)c1cccc(-c2cnc3ccc(NCC4CC4)nn23)c1`, under setting [4], the Tm shift turned out to be 6.01 Celsius.

As to `Nc1ncnc2c1c(I)cn2[C@@H]1O[C@H](CO)C(O)C1O` (stereo partly drawn), the Tm shift under setting [5] worked out at 10.5 Celsius.

As to `NC1=N/C(=C2/CCNC(=O)c3[nH]c(Br)cc32)C(=O)N1`, the Tm shift under setting [5] stood at 10.5 Celsius.
